# TRPV1 agonist – agonists of human vanilloid receptor 1 (TRPV1); AID 540275; activation, % at 8.33 µM; hit rate 0.19% among 320,000; TRPV1-expressing cells, Fluo-8 calcium influx, agonist mode; in the data active = activation above about 80%; inconclusive = between about 30% and that limit; also: 0% is about no effect
# Target sequence (Q8NER1 whole entry, looked up): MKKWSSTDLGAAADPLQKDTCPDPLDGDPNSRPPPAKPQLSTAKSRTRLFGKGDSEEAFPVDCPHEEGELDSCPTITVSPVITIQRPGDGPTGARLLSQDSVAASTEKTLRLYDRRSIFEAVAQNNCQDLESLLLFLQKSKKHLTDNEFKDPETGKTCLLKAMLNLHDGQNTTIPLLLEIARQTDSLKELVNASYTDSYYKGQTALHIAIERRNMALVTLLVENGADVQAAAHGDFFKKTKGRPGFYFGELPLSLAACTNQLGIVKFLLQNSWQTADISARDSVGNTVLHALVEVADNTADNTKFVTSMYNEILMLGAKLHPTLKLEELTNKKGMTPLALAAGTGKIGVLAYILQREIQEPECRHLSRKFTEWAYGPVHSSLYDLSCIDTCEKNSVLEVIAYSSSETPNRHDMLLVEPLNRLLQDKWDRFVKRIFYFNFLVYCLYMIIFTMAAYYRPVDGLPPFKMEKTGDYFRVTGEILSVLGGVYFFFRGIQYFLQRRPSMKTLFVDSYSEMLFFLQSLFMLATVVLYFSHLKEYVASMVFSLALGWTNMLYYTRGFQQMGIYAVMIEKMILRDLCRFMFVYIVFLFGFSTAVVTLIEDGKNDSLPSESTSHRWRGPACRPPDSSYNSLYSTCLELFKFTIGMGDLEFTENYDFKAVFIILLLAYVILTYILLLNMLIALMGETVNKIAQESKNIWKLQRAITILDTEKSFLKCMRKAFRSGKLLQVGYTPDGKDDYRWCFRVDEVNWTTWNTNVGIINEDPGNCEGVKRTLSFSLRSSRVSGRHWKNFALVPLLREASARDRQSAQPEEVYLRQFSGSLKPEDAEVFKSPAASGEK
#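 Fluo-8 calcium influx in TRPV1-expressing cells, kinetic read (ex 480/em 520 nm). Compound added and read 3 min for agonist activity, followed by capsaicin at EC20 final and 2 min further read for enhancement.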
# TRPV1 potentiator – enhances activation of the human vanilloid receptor TRPV1. Q8NER1. TRPV1-expressing cells, Fluo-8 calcium influx, capsaicin EC20 potentiation. potentiation, % at 8.33 µM. hit rate 0.02% among 320,000; in the data active = potentiation above about 80%; inconclusive = between about 30% and that limit; also: 0% is about no effect
#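 Cells expressing TRPV1 were dye-loaded with Fluo-8 and read kinetically: 10 s baseline, 3 min after compound (agonist portion), then 2 min after EC20 capsaicin (allosteric enhancer portion). Calcium-bound dye fluorescence at 480/520 nm.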
# TRHR enhancer – allosteric enhancers of human TRH receptor. hit rate 0.66% among 360,000. TRHR cells, fluo-8 calcium fluorescence, EC20 TRH enhancement. enhancement, % at 2 µM. AID 493056; in the data active = enhancement above about 30%; also: 0% is about no effect
#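 Enhancer read-out: after compound pinning and an initial kinetic agonist-mode read, an EC20 of TRH (10 nM final) was injected and fluo-8 calcium signal (Ex 480/Em 530) followed at 1 s/cycle for 100 cycles in TRHR-expressing cells.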
# TRPML1 blocker – blocks the human TRPML1 channel; Q9GZU1; AID 624415; TRPML1-inducible cells, Ca2+ dye fluorescence, FDSS; active compounds read low; inhibition of EC80 agonist-evoked calcium signal; hit rate 0.02% among 390,000; activity change, negative = inhibition, % (no concentration beside the values); in the data active = activity change below about -50%; inconclusive = between about -30% and that limit;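 also: stimulus is agonist 54-4 at its EC80 concentration; % is scaled to controls: 0 for no effect and ±100 for the full control effect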
#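 TRPML1-DL cells, Tet-induced overnight (~16 h, 37 °C) at 1,500 cells/well, were loaded with Ca8 no-wash dye plus quencher for 45-90 min at room temperature. Compounds were pinned during FDSS kinetic reading; agonist 54-4 at EC80 (4 uM final) then added.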
# TRHR agonist – agonists of human TRH receptor; TRHR cells, calcium flux fluo-8, FDSS agonist mode; activation, % at 2 µM; hit rate 0.18% among 360,000; in the data active = activation above about 30%; also: 0% is about no effect
#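 Read-out: compound-evoked intracellular calcium rise in TRHR cells, fluo-8 dye, kinetic FDSS fluorescence at 1 s/cycle following a 10-cycle baseline. Cells cultured overnight before dye loading (30 min–1.5 h, RT).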
# TRPML1 ag – agonists of human TRPML1 channel; TRPML1-expressing cells, Ca2+ dye fluorescence, FDSS; hit rate 0.12% among 410,000; activation, % (test concentration not listed); in the data active = activation above about 50%; inconclusive = mostly about 30% to 49%; also: 0% is about no effect
#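 Tet-induced TRPML1-DL cells, 1,500 per well, cultured overnight, were loaded with a no-wash Ca2+ dye for 45–90 min. Calcium fluorescence was recorded on the FDSS for 110 s after compound addition, before the EC80 agonist (4 uM 54-4) was added.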
# * hit, by the source's call; ? = inconclusive; . = no result shown. A selection: hits, their analogues and other compounds. The true share with any hit is near 0.99%.
SMILES,TRPV1 agonist,TRPV1 potentiator,TRHR enhancer,TRPML1 blocker,TRHR agonist,TRPML1 ag
COc1cccc(/C=C(\C#N)c2nc3ccc(C)cc3[nH]2)c1,.,.,-3,13,-1,1
O=C(/C=C\c1cn(-c2ccccc2)nc1-c1ccc2c(c1)OCCO2)N1CCOCC1,115*,-14,0,-19,-1,2
O=C(CSc1nnc(-c2ccncc2)o1)NC1C2CC3CC(C2)CC1C3 (configuration not stated),0,13,31*,-4,0,0
COc1cccc(Nc2nc(C)nc3c2oc2ccccc23)c1,80*,-6,15,-7,-1,3
OC(CNCCc1ccccc1)COc1ccc(OCC(O)CNCCc2ccccc2)cc1 (configuration not stated),11,?,9,-10,4,2
CC(=O)c1cccc(NC(=O)NC2CCCc3ccccc32)c1 (configuration not stated),83*,4,-7,-3,1,1
Brc1ccc(C2=CC(c3cccs3)n3ncnc3N2)cc1 (configuration not stated),?,-11,3,-3,66*,-1
Cc1cc2nc3c(=O)n(CCc4ccccc4)c(=O)[nH]c3nc2cc1N,?,-30,24,-27,142*,114*
COc1ccc(C(=O)Nc2ccc3ccccc3c2)cc1,96*,-8,1,37,0,1
CC(C)(C)NC(=O)CN(Cc1ccc2c(c1)OCO2)C(=O)CCC(=O)Nc1nccs1,3,6,36*,-9,0,4
CCCCCCC1CCC(C(=O)Nn2c(C)nc3ccccc3c2=O)CC1 (configuration not stated),30,-9,-2,-5,2,0
CC1CC(Nc2ccccc2)c2ccccc2N1C(=O)c1ccncc1 (configuration not stated),-3,23,31*,-11,0,0
CC(C)(C)c1ccc(C(=O)Nc2cccc(-n3cnnn3)c2)cc1,80*,-1,0,8,0,0
Cc1c(Cl)cccc1-n1nc(C)c2c(C(=O)NCc3ccccc3)cc(C3CC3)nc21,.,.,8,16,0,-1
O=C(Nc1cccc2ccccc12)/C(=C/c1cccc([N+](=O)[O-])c1)NC(=O)c1cccs1,-2,8,34*,6,0,0
CCOc1ncccc1C(=O)OCC(=O)Nc1ccc(C)c(S(=O)(=O)N(C)C)c1,-1,6,36*,9,0,1
NNC(=O)c1ccc(COc2ccc(Br)cc2)o1,?,-30,-3,-12,0,0
COc1cc(/C=C2\S/C(=N/S(=O)(=O)Cc3ccccc3)NC2=O)c([N+](=O)[O-])cc1OC,-2,8,-2,-10,-1,-1
COC(=O)c1cc(NC(=O)Nc2ccccc2)ccc1Cl,83*,-21,-2,14,1,1
CC1(C)CC(=O)c2c(Cc3ccccc3)noc2C1,15,-14,32*,-6,0,-1
COCCNc1nc2c(c(=O)n(C)c(=O)n2C)n1Cc1c(F)cccc1Cl,.,.,-3,17,-1,-1
O=C(N1CCOCC1)C12CC3CC(C1)CC(C(=O)N1CCOCC1)(C3)C2,3,6,-3,12,3,3
Cc1ccc(S(=O)(=O)N2C[C@@H]3[C@H]4CC[C@H](C4)[C@@H]3[C@@H](C)[C@@H]2C2CCCCC2=O)cc1 (some centres not stated),.,.,.,-10,.,92*
O=c1c(=O)n(-c2ccccc2)ccn1Cc1cccc(C(F)(F)F)c1,.,.,-3,10,0,0
Cc1nc(Nc2cccc(F)c2)c2oc3ccccc3c2n1,99*,17,-4,14,0,1
SMILES,TRPV1 agonist,TRPV1 potentiator,TRHR enhancer,TRPML1 blocker,TRHR agonist,TRPML1 ag
CCOc1ccc(N(C(=O)OC(C)(C)C)C(=O)c2ccc(O[Si](C)(C)C(C)(C)C)cc2)c(I)c1,.,.,.,-18,.,2
COc1ccc(OC)c(C(=O)N(C)C2CCCN(Cc3ccccc3F)C2)c1 (configuration not stated),-2,17,-2,7,0,0
Cc1ccccc1-c1cc(C(=O)N2CCCC2)c2ccccc2n1,13,-18,31*,1,0,0
CCOc1ccc(C(=O)Nc2cccc(C)n2)cc1,?,-15,41*,-3,0,-1
Cc1ccc(CNC(=O)CSCc2ccc(F)cc2)cc1,81*,-10,-5,-2,0,1
Cc1cc2c(s1)c1cnn(Cc3cc(Cl)ccc3F)c(=O)c1n2C,.,.,-1,.,-1,.
COc1cccc(NC(=O)Nc2ccncc2)c1,?,-2,-4,12,1,4
CCn1cc(C(=O)N2CCN(c3cccc(C)c3C)CC2)c(=O)c2ccc(C)nc21,1,3,6,-11,-1,0
Cc1ccc(C(=O)O)cc1NCc1ccncc1,3,-4,30*,-16,1,0
O=C(CCOc1ccccc1)NO,.,.,.,.,.,0
O=[N+]([O-])c1ccc2ncnc(Nc3ccc4c(c3)OCCO4)c2c1,11,-18,6,44,-1,0
O=C(CSc1nccn1-c1ccc(F)cc1)Nc1nc2ccccc2s1,.,.,4,10,0,4
CCn1nc(C)c(Br)c1-c1nc(-c2cccc(C)c2)no1,.,.,-1,40,0,-1
CCOC(=O)Cc1csc(NS(=O)(=O)c2ccccc2)n1,-2,-7,4,10,0,1
CCN1CCN(C(=O)c2cnn(-c3cccc(Cl)c3)c2C2CCN(C(=O)OC(C)(C)C)CC2)CC1,.,.,37*,4,2,1
O=C(NC1CCN(C(=O)Nc2ccc(F)cc2)CC1)c1cccc(F)c1,19,-1,6,5,0,1
COc1ccc(N(CC(=O)Nc2c(C)n(C)n(-c3ccccc3)c2=O)S(=O)(=O)c2ccc(F)cc2)cc1,-4,14,-2,-10,0,1
Cc1ccc(S(=O)(=O)N(C)c2ccc3sc(C)nc3c2)cc1,5,-2,38*,40,-1,1
CCOC(=O)/C(=C/C=C1\Sc2cc(OCC)c(OCC)cc2N1CC)C(C)=O,?,-7,48*,-23,244*,77*
CCOC(=O)C1CCN(c2ncnc3c2c(-c2ccccc2)cn3-c2ccccc2)CC1,6,2,0,-17,1,75*
O=C(COC(=O)c1ccc(O)cc1O)Nc1cccc2ccccc12,2,-14,35*,11,0,4
Cc1nc2c(-c3ccccc3)c(C)nn2c(C)c1CCC(=O)N1CCN(c2ccccc2)CC1,.,.,3,-8,0,-1
CCCCn1nnnc1C(c1ccccc1)N1CCN(Cc2c(F)cccc2Cl)CC1 (configuration not stated),.,.,.,.,.,57*
C=CCn1c(SCCN2C(=O)c3ccccc3C2=O)nc2scc(-c3ccc(F)cc3)c2c1=O,.,.,.,-9,.,-1
O=S1(=O)CCO[C@H]2CCCC[C@@H]2N1Cc1ccccc1F,.,.,.,.,.,-1
